# Source: PubChem BioAssay
# This is a sample that favours compounds with a hit; in the whole collection about 6.3% have one here.
# HepG2 viability = kills HepG2 cells in TGF-b inhibitor counter-screen | HepG2 CAGA-GFP viability, ATP luminescence, 18 h | 0.76% of 410,000 active | AID 588856 | Potency, µM (titrated, usually from 46.1 µM), usual class: cytotoxic
#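 HepG2 CAGA-GFP cells (1000/well, DMEM with 1% FBS) received compound, then TGF-beta at 500 pg/mL final, and were incubated 18 hours at 37 degrees C. Viability was read by CellTiter-Glo luminescence. Media-only wells were set as complete cell-killing and DMSO as no toxicity.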
# VP16 counter = inhibits Gal4-VP16 luciferase reporter, ROR gamma counter-screen; Drosophila S2 Gal4-VP16 UAS-luciferase, luminescence, 20 h; Potency, µM (series often up to 53.6 µM), hits mostly inhibitors; 3.5% of 310,000 active; AID 2546;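 further: Gal4-VP16 expression switched on by copper sulfate through the metallothionein promoter; nearly all actives have a fitted effect of over 50% in size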
# ATXN2 expr inh = inhibitors of ATXN2 expression. HEK-293 ATXN2-luciferase reporter, luminescence, 24 h. Potency, µM (series often up to 57 µM), most hits filed as inhibitors. 0.72% of 360,000 active; further: nearly all actives have a fitted effect of over 55% in size
#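 qHTS (up to 57 uM final) was run with 24 h compound exposure of reporter cells at 37 °C. Each well was multiplexed: SteadyGlo luminescence measured ATXN2-luciferase expression after a fluorogenic Gly-Phe-AFC viability readout (25 uM final).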
# S2 tox = viability counter-screen for ATXN expression inhibitors | S2 cells (HEK-293 line with an ATXN2-luciferase reporter) viability, CellTiter-Fluor protease fluorescence, 24 h | Potency, µM (doses to about 56.7 µM), usual class: cytotoxic | 0.49% of 400,000 active; further: nearly all actives have a fitted effect of over 40% in size
# TGFb SMAD3 inh = TGF-b pathway inhibition; HepG2 CAGA-GFP TGF-b/SMAD3 reporter, GFP fluorescence, 18 h; TGF-beta stimulated, 500 pg/mL final; Potency, µM (series often up to 46.1 µM), hits mostly inhibitors; 1.2% of 410,000 active; AID 588855; further: nearly all actives have a fitted effect of over 65% in size
#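 HEPG2 CAGA-GFP reporter cells (1000/well, DMEM with 1% FBS) received compounds, then recombinant TGF-beta at 500 pg/mL final for 18 hours at 37 degrees C. Per-cell GFP summed per well was normalised to unstimulated and stimulated DMSO controls before curve fitting.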
# RORg inh = ROR gamma (mouse) transcription inhibition. 5.4% of 310,000 active. AID 2551. P51450. Drosophila S2 Gal4-RORgamma UAS-luciferase reporter, 20 h. Potency, µM (titrated, usually from 53.6 µM), usual class: inhibitors; further: nearly all actives have a fitted effect of over 60% in size
# Target sequence (P51450 whole entry, looked up, the tested form may be a part): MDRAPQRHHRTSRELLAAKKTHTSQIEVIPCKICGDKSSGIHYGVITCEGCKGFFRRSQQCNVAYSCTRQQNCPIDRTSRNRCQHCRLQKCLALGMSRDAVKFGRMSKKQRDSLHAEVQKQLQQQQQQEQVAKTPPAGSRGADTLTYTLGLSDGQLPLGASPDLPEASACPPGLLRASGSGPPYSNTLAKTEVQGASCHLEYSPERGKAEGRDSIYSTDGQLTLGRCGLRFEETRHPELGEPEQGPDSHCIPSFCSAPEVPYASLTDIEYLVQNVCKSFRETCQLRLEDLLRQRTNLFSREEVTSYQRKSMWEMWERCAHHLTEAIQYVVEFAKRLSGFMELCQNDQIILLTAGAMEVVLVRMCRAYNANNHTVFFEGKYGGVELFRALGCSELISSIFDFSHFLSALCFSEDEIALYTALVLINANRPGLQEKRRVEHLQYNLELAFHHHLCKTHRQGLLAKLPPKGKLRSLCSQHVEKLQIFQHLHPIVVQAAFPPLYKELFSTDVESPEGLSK
#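 Luminescence from a UAS-regulated Photinus luciferase reporter in stably transfected Drosophila Schneider cells is measured; decreased signal marks ROR gamma inhibition. Fusion expression is induced by 700 uM copper sulfate for 20 hr.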
# A number is an active result; n = inactive; u = inconclusive; x = not tested or not shown; [ ] = remark or other dose. The call rests on the fitted dose curve; in most records, active means well fitted curve in the direction sought with a large enough effect; inconclusive means small, poorly fitted or top-dose-only effect, or another doubt; inactive means no such curve, though single readings can be large; an effect the other way counts as inactive or inconclusive.
SMILES,HepG2 viability,VP16 counter,ATXN2 expr inh,S2 tox,TGFb SMAD3 inh,RORg inh
Cn1c(SCc2ccc(Br)cc2)nc2c([nH]c3ccccc32)c1=O,n,x,x,x,n,x
CC(=O)c1cc(-c2ccccc2)n(CC(=O)Nc2ccc(C)cc2C)c1C,n,x,x,x,n,x
C=C1CC(COc2cc(=O)oc3ccccc23)(c2ccccc2)OC1=O (centres undefined),6.3µM,x,u,x,5µM,x
CC(Oc1ccc(Br)cc1)C(=O)Nc1ccncc1 (centres undefined),n,u,n,n,n,u
Cc1[nH]c2ccccc2c1CCNC(=O)c1ccc2c(c1[N+](=O)[O-])C(=O)c1ccccc1C2=O,n,u,n,u,u,10µM
CCNC(=S)NNC(=O)c1cc(-c2cccc(C)c2)nc2ccccc12,n,8.9µM,n,n,n,3.5µM
CN(C)NC(=S)Nc1cccc(Cl)c1,n,7.08µM,n,n,n,2.24µM
CN(CC(=O)O)c1ccc(/C=C2\C=Cc3ccccc32)cc1,n,x,x,x,u,x
COc1ccc(N2CSC3=C(C#N)C(c4cc(OC)c(OC)cc4OC)CC(=O)N3C2)c(OC)c1 (centres undefined),n,n,n,u,n,13µM
N#CCCn1cc(/C=N/NC(N)=S)c(-c2ccccc2)n1,n,7.08µM,n,n,n,6.31µM
Cc1[nH]n2c(=O)c(C#N)c(-c3ccccc3)nc2c1-c1ccccc1,n,n,n,u,n,n
C=CCNC(=O)C1CC1(c1cccc(C)c1)c1cccc(C)c1 (centres undefined),n,x,n,n,n,x
Cc1ccc(NC(=O)NC(=S)NC(=O)c2ccccc2)cc1,n,u,n,n,n,2.51µM
Cc1cccc(N(C)c2nc3ccc(C(=O)c4ccccc4)cc3n3c(C)nnc23)c1,n,x,x,x,n,x
CCN1CCN(C(c2cccs2)C(C)NC(=S)Nc2cccc(C)c2C)CC1 (centres undefined),n,n,n,u,n,11.2µM
CCOc1ccc(CCNC(=O)CCn2c(=O)c3cccn3c3cccnc32)cc1,n,x,x,x,n,x
CC(=O)Nc1ccc(S(=O)(=O)NC2(C(F)(F)F)C(=O)Nc3c2c(=O)[nH]c(=O)n3Cc2cccnc2)cc1 (centres undefined),2.82µM,n,n[11.3 µM],n,n,n
Cc1ccc(-c2nn(C(C)(C)C)c3ncnc(NS(=O)(=O)c4ccc([N+](=O)[O-])cc4)c23)cc1,n,n,n,n,u,12.6µM
COc1ccccc1-c1nc(SCc2ccccn2)n[nH]1,12.6µM,n,n,n,n,n
O=C(O)C1CCCC1,n,x,x,x,n,x
CNC(=O)c1[nH]cnc1C(=O)Nc1ccc(OC)cc1,n,n,n,n,n,5.6µM
COc1ccc(OCC(=O)NNc2c3ccccc3nc3ccccc23)cc1,n,7.1µM,u,u,u,0.35µM
COc1ccc(OC)c(/C=C/c2cc3ccccc3cn2)c1,n,x,x,x,u,x
CCC1(C2CCN(C(=O)c3coc4c3C(=O)CCC4)CC2)NC(=O)N(CCc2scnc2C)C1=O (centres undefined),x,x,x,n,x,x
CCOC(=O)C1CCN(C(=S)Nc2cccc(C)c2)CC1,n,u,n,n,n,n
SMILES,HepG2 viability,VP16 counter,ATXN2 expr inh,S2 tox,TGFb SMAD3 inh,RORg inh
CCC(O)CNC(=O)c1cnn(-c2nccc(-c3cc(C)sc3C)n2)c1C1CC1 (centres undefined),x,x,x,n,x,x
O=C(COc1ccccc1[N+](=O)[O-])Nc1ccc(NC(=O)c2cc3ccccc3o2)cc1,n,u,u,u,u,u
CC(C)c1ccc(NC(=O)CSc2nnc(-c3ccccc3)n2C)cc1,n,x,x,x,n,x
Fc1ccccc1NC(=S)NCCc1ccc(Cl)cc1,n,u,n,n,u,8.91µM
CCN1C[C@@H]2[C@@H]3C(=O)N(Cc4ccccc4)C(=O)[C@@H]3[C@](Cc3ccccc3)(C1=O)N2C(=O)c1ccc(C(C)(C)C)cc1,n,x,u,31.6µM,n,x
O=C(NN=C1CCCC1)c1[nH]c2ccc(Cl)cc2c1-c1ccccc1,n,u,u,x,u,11µM
CCOC(=O)C(=N/O)/C(C)=N/NC(C)=O,n,n[10 µM],n,n,n,n
CCOc1cc(/C=C2/C(=O)ON=C2C)ccc1O,n,u,n,n,n,u
CCc1nnc(NC(=O)CSc2ncc(-c3ccccc3)n2CC)s1,n,u,n,n,n,11µM
